# In PubChem BioAssay (NCATS):
# Records with an inconclusive call do not appear. A call without a number means that no potency is given here. Values without a mark were called inactive. Activity calls are given as the source filed them. Unless noted, the call rests on the fitted dose curve; in most records, active means well fitted curve in the direction sought with a large enough effect; inconclusive means small, poorly fitted or top-dose-only effect, or another doubt; inactive means no such curve, though single readings can be large; an effect the other way counts as inactive or inconclusive.
# What was measured:
# [1] = target: Tumor susceptibility gene 101 protein (Homo sapiens) (UniProt Q99816); test: qHTS Assay for Iinhibitors of HIV-1 Budding by Blocking the Interaction of PTAP/TSG101: Hit Validation (AID 651600); further: potency means the concentration at half of the fitted maximal effect; nearly all actives have a fitted effect of over 70% in size
# Tumor susceptibility gene 101 protein (Homo sapiens), sequence (Q99816 whole entry, looked up, the tested form may be a part): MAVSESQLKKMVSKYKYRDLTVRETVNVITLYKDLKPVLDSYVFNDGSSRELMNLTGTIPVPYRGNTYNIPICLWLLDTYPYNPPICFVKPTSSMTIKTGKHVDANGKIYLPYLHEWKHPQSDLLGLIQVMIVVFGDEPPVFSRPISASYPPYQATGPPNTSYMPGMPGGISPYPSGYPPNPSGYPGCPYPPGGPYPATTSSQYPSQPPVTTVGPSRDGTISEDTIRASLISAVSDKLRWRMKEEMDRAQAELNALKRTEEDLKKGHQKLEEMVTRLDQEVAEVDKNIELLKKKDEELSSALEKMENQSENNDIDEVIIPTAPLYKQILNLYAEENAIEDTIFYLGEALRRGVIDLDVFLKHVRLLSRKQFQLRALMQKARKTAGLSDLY
# Outline: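 Tsg101 binding domain 10 uM + FITC-PTAP peptide 50 nM (final), 10 mM HEPES pH 7.5/0.15 M NaCl/0.01% Tween 20/3 mM EDTA/0.1 mM TCEP; 20 min RT; FP read, FITC filters.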
# [2] = target: Cytochrome P450 2D6 (Homo sapiens) (UniProt P10635); test: Cytochrome P450 family 2 subfamily D member 6 (CYP2D6) small molecule antagonists: luciferase biochemical (cell-free) qHTS assay (AID 1645840; active means well fitted curve in the direction sought with a large enough effect in the repeat runs; an effect the other way counts as inactive or inconclusive; further: nearly all actives have a fitted effect of over 55% in size; further: potency means the concentration at half of the fitted maximal effect)
# Cytochrome P450 2D6 (Homo sapiens), sequence (P10635 whole entry, looked up): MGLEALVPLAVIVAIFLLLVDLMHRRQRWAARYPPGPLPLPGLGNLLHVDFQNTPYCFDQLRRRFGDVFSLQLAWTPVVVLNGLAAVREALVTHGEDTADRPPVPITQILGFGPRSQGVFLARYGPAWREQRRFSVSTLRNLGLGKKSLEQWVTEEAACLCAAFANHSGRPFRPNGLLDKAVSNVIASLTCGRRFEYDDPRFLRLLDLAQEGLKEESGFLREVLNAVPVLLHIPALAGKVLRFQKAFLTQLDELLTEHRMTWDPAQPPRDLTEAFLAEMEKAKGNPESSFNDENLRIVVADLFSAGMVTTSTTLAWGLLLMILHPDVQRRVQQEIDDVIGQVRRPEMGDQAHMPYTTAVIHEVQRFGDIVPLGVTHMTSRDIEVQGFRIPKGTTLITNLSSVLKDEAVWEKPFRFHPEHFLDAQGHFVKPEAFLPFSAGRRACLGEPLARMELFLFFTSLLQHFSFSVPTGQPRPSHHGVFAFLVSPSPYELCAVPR
# Outline: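 P450-Glo luminescent screen: recombinant CYP2D6 enzyme–proluciferin substrate mix preincubated with compound 10 min at room temperature, then NADPH regeneration added for 1 h at room temperature. Detection reagent added for 20 min; luciferin light read as relative luminescence units.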
# [3] = target: Cytochrome P450 2C9 (Homo sapiens) (UniProt P11712); test: Cytochrome P450 family 2 subfamily C member 9 (CYP2C9) small molecule antagonists: luciferase biochemical (cell-free) qHTS assay (AID 1645842; active means well fitted curve in the direction sought with a large enough effect in the repeat runs; an effect the other way counts as inactive or inconclusive; further: nearly all actives have a fitted effect of over 55% in size; further: potency means the concentration at half of the fitted maximal effect)
# Cytochrome P450 2C9 (Homo sapiens), sequence (P11712 whole entry, looked up): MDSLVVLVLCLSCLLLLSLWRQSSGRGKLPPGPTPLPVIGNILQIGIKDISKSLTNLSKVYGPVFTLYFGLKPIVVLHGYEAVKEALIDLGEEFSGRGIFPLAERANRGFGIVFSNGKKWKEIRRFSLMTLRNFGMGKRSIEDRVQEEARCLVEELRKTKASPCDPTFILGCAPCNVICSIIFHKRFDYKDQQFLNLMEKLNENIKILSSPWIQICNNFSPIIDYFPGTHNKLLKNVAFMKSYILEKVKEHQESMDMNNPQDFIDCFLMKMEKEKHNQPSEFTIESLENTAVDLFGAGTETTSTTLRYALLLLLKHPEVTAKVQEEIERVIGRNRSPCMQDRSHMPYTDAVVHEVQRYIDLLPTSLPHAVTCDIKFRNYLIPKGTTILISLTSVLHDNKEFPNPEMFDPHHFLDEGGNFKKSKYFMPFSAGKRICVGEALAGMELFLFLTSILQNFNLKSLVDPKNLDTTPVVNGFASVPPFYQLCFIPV
# Outline: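 Luminescence, after 20 min with luciferin detection reagent, reflected CYP2C9 turnover during a 1 h NADPH-driven reaction at 37C. Enzyme-substrate mix contained 0.4% bovine serum albumin and was preincubated with compound 10 min at room temperature.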
# [4] = target: Rap guanine nucleotide exchange factor 3 (Homo sapiens) (UniProt O95398); test: Confirmatory qHTS for antagonist of cAMP-regulated guanine nucleotide exchange factor 3 (EPAC1) (AID 1645880); further: nearly all actives have a fitted effect of over 55% in size; further: potency means the concentration at half of the fitted maximal effect
# Rap guanine nucleotide exchange factor 3 (Homo sapiens), sequence (O95398 whole entry, looked up): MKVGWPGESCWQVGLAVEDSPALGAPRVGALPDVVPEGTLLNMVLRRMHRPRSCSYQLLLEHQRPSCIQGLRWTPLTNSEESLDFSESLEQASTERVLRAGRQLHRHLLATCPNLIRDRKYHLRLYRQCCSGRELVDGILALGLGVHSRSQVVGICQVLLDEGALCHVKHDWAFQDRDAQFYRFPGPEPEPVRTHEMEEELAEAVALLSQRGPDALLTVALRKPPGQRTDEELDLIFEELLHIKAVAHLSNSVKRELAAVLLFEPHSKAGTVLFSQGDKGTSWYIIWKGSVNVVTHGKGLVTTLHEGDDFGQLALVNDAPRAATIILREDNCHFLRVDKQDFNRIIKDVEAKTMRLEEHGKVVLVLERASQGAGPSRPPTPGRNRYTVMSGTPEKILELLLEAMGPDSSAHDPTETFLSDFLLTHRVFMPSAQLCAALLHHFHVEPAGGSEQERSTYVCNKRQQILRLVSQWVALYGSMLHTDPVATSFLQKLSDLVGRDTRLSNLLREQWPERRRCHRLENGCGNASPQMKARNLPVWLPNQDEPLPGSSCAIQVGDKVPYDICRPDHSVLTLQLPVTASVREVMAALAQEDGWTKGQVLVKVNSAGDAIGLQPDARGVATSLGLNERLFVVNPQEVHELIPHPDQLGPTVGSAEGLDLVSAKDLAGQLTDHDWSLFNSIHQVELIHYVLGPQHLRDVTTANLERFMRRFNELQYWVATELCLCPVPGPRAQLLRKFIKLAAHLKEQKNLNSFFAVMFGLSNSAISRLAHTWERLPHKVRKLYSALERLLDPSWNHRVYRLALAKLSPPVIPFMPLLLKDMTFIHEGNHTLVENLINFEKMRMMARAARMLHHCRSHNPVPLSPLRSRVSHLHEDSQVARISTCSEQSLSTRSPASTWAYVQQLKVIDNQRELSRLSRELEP
# Outline: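 Nucleotide exchange uses 100 nM EPAC1, 250 nM RAP1B-BODIPY-GDP and 50 uM GDP, with compounds in a concentration-titration series. After 5 min at room temperature, fluorescence (480 nm ex/540 nm em) is read every 5 min for 30 min. Data are normalized to control ATA and DMSO.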
# [5] = target: Rap guanine nucleotide exchange factor 3 (Homo sapiens) (UniProt O95398); test: Confirmatory qHTS for agonist of cAMP-regulated guanine nucleotide exchange factor 3 (EPAC1) (AID 1645881);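 further: EPAC1 catalysed release of BODIPY-GDP from Rap1B seen as fluorescence loss; nearly all actives have a fitted effect of over 75% in size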
# [6] = target: Rap guanine nucleotide exchange factor 4 (Homo sapiens) (UniProt Q8WZA2); test: Confirmatory qHTS for agonist of cAMP-regulated guanine nucleotide exchange factor 4 (EPAC2) (AID 1645884);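 further: nucleotide exchange releases bodipy-GDP from Rap1 and this lowers its fluorescence; nearly all actives have a fitted effect of over 65% in size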
# Rap guanine nucleotide exchange factor 4 (Homo sapiens), sequence (Q8WZA2 whole entry, looked up): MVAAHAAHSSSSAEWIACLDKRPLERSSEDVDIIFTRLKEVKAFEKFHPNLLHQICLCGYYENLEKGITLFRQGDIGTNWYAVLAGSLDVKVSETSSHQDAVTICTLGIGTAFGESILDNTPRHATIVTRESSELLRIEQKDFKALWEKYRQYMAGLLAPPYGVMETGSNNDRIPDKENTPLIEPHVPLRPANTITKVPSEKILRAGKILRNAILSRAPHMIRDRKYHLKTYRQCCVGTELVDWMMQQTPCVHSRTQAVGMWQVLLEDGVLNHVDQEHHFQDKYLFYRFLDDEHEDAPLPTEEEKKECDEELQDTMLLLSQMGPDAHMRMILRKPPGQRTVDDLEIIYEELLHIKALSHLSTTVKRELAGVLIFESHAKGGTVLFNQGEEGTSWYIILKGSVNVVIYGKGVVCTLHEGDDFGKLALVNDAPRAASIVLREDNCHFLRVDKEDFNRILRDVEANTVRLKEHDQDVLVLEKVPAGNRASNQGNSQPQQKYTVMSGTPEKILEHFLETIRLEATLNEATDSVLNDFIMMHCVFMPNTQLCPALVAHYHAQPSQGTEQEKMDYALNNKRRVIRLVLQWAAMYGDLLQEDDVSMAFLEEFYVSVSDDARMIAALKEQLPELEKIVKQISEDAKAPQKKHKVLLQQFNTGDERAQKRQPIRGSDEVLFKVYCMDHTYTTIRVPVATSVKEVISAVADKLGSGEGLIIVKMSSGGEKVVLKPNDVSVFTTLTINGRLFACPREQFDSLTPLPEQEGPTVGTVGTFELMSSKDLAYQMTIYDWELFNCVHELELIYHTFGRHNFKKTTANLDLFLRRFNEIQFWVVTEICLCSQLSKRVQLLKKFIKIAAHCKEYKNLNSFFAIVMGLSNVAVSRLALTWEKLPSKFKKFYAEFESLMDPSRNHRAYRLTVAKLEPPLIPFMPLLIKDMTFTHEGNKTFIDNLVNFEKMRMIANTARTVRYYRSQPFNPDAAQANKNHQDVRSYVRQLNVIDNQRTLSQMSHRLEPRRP
# [7] = target: Rap guanine nucleotide exchange factor 4 (Homo sapiens) (UniProt Q8WZA2); test: Confirmatory qHTS for antagonist of cAMP-regulated guanine nucleotide exchange factor 4 (EPAC2) (AID 1645885); further: nearly all actives have a fitted effect of over 25% in size; further: potency means the concentration at half of the fitted maximal effect
# [8] = target: Rap guanine nucleotide exchange factor 3 (Homo sapiens) (UniProt O95398); test: Counterscreen qHTS for antagonist of cAMP-regulated guanine nucleotide exchange factor 3 (EPAC1) (AID 1645888);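 further: fluorescence loss as bound BODIPY-GDP is released from Rap1B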
# Outline: (§1)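 Rap1B–BODIPY-GDP (250 nM) with 50 uM GDP; compounds pin-transferred to 9.74 nM–152 uM final (activator) or from 7.32 nM upwards (inhibitor). Fluorescence Ex/Em 480/540 nm read at 5 and 30 min, then after adding cAMP or buffer, at room temperature.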
# [9] = target: Rap guanine nucleotide exchange factor 3 (Homo sapiens) (UniProt O95398); test: Counterscreen qHTS for agonist of cAMP-regulated guanine nucleotide exchange factor 3 (EPAC1) (AID 1645889); further: nearly all actives have a fitted effect of over 40% in size
# Outline: as §1
# [10] = target: Glutathione peroxidase 1 (Homo sapiens) (UniProt P07203); test: Primary qHTS Assay for Inhibitors of Recombinant Selenoprotein Glutathione Peroxidase 1 (GPX1) (AID 1845191); further: nearly all actives have a fitted effect of over 65% in size
# Glutathione peroxidase 1 (Homo sapiens), sequence (P07203 whole entry, looked up): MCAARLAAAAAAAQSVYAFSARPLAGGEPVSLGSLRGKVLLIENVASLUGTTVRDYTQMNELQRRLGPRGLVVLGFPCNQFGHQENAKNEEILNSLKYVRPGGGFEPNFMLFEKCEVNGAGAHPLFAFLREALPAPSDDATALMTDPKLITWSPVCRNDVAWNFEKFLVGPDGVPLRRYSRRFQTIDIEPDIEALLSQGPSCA
# Outline: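 GR-coupled assay: compounds preincubated 30 min at room temperature with GPX1, then reaction started with CHP; final 10 nM GPX1, 1 mM GSH, 0.5 mM CHP, 0.5 mM NADPH, 100 nM GR, 0.01% BSA, pH 7.5 Tris buffer. NADPH fluorescence (340/450 nm) read at 0 and 15 min.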
# [11] = target: Phospholipid hydroperoxide glutathione peroxidase GPX4 (Homo sapiens) (UniProt P36969); test: Primary qHTS Assay for Inhibitors of Recombinant Selenoprotein Glutathione Peroxidase 4 (GPX4) (AID 1845192); further: nearly all actives have a fitted effect of over 65% in size
# Phospholipid hydroperoxide glutathione peroxidase GPX4 (Homo sapiens), sequence (P36969 whole entry, looked up): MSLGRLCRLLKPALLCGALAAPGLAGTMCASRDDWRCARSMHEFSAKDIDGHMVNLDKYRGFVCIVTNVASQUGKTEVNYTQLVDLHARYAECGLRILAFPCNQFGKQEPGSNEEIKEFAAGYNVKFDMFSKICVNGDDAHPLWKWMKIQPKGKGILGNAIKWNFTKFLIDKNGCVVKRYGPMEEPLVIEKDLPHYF
# Outline: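 GR-coupled assay: recombinant GPX4 preincubated 30 min with compound at room temperature; final 200 nM GPX4, 1 mM GSH, 0.5 mM cumene hydroperoxide, 0.5 mM NADPH, 100 nM GR, 0.01% BSA, pH 7.5 Tris. NADPH fluorescence (340/450 nm) read at 0 and 15 min.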
smiles,measurement,setting,value
Cc1ccc2c(c1)-c1c(c(C(=O)N3CCN(c4cc(C)ccc4C)CC3)nn1C)CS2,Potency,[1],18.3 µM (active)
same,Potency,[2],inactive
same,Potency,[3],2.39 µM (active)
same,Potency,[4],inactive
same,Potency,[5],inactive
same,Potency,[6],inactive
same,Potency,[7],3.79 µM (active)
same,Potency,[8],inactive
same,Potency,[9],inactive
C#C[C@]1(O)CC[C@@H]2[C@@H]3CCC4=CCCC[C@@H]4[C@H]3C(=C)C[C@@]21CC,Potency,[2],inactive
same,Potency,[3],3.38 µM (active)
same,Potency,[10],inactive
Cc1cc(O)c(Cl)c(C)c1Cl,Potency,[2],inactive
same,Potency,[3],inactive
COc1ccc(C=CC(=O)O)cc1,Potency,[2],inactive
same,Potency,[3],inactive
same,Potency,[10],inactive
same,Potency,[11],inactive
CC(=O)c1ccc(N2CCN(c3ncnc4c3cnn4C)CC2)cc1,Potency,[2],inactive
same,Potency,[3],inactive
Cc1cccc(OCCCSc2nc(-c3ccc(C(C)(C)C)cc3)nc3cc(=O)[nH]n23)c1C,Potency,[2],inactive
same,Potency,[3],13.5 µM (active)
same,Potency,[4],37.9 µM (active)
same,Potency,[5],inactive
same,Potency,[6],inactive
same,Potency,[7],inactive
same,Potency,[8],inactive
same,Potency,[9],inactive
Cc1ccc(/C=C2\C(=O)C3(C)CCC2C3(C)C)cc1 (stereo unspecified),Potency,[2],inactive
same,Potency,[3],8.49 µM (active)
same,Potency,[10],inactive
same,Potency,[11],inactive
CC(C)(C)c1ccc(-c2nc(SCCCOc3ccccc3)n3[nH]c(=O)cc3n2)cc1,Potency,[2],inactive
same,Potency,[3],10.7 µM (active)
same,Potency,[4],60.1 µM (active)
same,Potency,[5],inactive
same,Potency,[6],inactive
same,Potency,[7],inactive
same,Potency,[8],inactive
same,Potency,[9],inactive
COc1ccc(C(Nc2ccccn2)c2ccc3ccc(C)nc3c2O)cc1C (stereo unspecified),Potency,[2],21.3 µM (active)
same,Potency,[3],2.68 µM (active)
O=C(CSc1nc2ccsc2c(=O)n1Cc1ccccc1F)NCc1ccccc1Cl,Potency,[2],2.68 µM (active)
same,Potency,[3],1.51 µM (active)
CC(C)[C@H]1CC[C@H](C)C[C@H]1O,Potency,[2],inactive
same,Potency,[3],inactive
same,Potency,[10],inactive
same,Potency,[11],inactive
Oc1cccc(C(Nc2ccccn2)c2ccc3cccnc3c2O)c1Cl (stereo unspecified),Potency,[2],13.5 µM (active)
same,Potency,[3],10.7 µM (active)
same,Potency,[5],inactive
same,Potency,[6],inactive
same,Potency,[7],inactive
same,Potency,[8],inactive
O=C(CC1N=C2c3ccccc3N=C(SCc3ccc(F)cc3)N2C1=O)NC1CCCCC1 (stereo unspecified),Potency,[2],3.01 µM (active)
same,Potency,[3],2.68 µM (active)
